In the OligoGym collection:

Target: MTX3
Assay: pooled miR-30 sensor sort-seq; sequence = guide strand
Settings: shRNA
Also: reference of the scale not given here.

Row | Sequence | sensor-assay potency score (higher = more potent)
1 | TTGGCGAAGATTGTCATCCATC | -1.1
2 | TTAATATTTATCTATGTGCTAC | -0.31
3 | TAATTGTCACTCTCAACCCAGA | -0.703
4 | TAGAAGATTTAGGCACTCCTTG | -0.542
5 | ATAATCAGCATTATATTTCTGT | 0.674
6 | TTTGCCTTCACACACTTGGTGT | -0.519
7 | TTGCTGAGAGTTCATAATCAGC | -1.72
8 | TATCACATTGACTTTCAAGGGT | 0.582
9 | TAAAGTAATTGTCACTCTCAAC | -1.48
10 | TTTAGGAAACCGTACTTTGTAA | -0.773
11 | TTTTGGTTTAGAGTCTTCCTTA | 0.00174

Target: MUC16
Assay: as above
Settings: shRNA

Row | Sequence | sensor-assay potency score (higher = more potent)
12 | TTGACATAGAAACTATTGCTTG | -0.839
13 | TTCAGTAGTAGCACTAGTGGGC | 0.151
14 | TTGGACTTTCTGAACTAGCGTG | -0.377
15 | TAGTTGTCGTTGAAACAGCTGA | -0.38
16 | TTTGTCTCTGTTGTTGAGCTGG | 0.192
17 | TTGACATAGAGACTGTTCCGGT | -0.323
18 | TTGTCTGTGATGTTGAACTTGA | -0.129
19 | TTGACATAGAGACTGTTCCTGT | -0.0675
20 | TTGACATAGAGACTGTCCCTGT | -0.193
21 | TTGTCTTTGAAACCAGTTCTGG | -0.722
22 | TTGACATAGAGACTGTGCCTGT | -0.153

Target: MUC20
Assay: as above
Settings: shRNA

Row | Sequence | sensor-assay potency score (higher = more potent)
23 | TTCATCGTGGTCTTCGCTGAGG | -0.448
24 | TGAAACACAGAACATGTGCCAA | -0.681
25 | TACTGAAACACAGAACATGTGC | 0.46
26 | TTAATAACCTCGATGTTTGTGA | -0.0395
27 | TTCACCTGCACTCACGTCTGTG | -1
28 | TTCGCTGAGGTTGTGATCTTGG | 0.418
29 | TAACTTGGTGTCTCAACAGAGA | -0.859
30 | TCTGTGGTCGGCCTCGTCCGGG | -1.58
31 | TTGGTGTCTCAACAGAGAGGGC | -0.842
32 | TTGTGAGTGTCTTTGCCTCTTC | -0.403
33 | TTTACTGAAACACAGAACATGT | -0.607

Target: MUC4
Assay: as above
Settings: shRNA

Row | Sequence | sensor-assay potency score (higher = more potent)
34 | TTTGTCATCTTTCTAATCCAAG | -1.23
35 | TTTTTACTGACTTCCCTCGTGT | 0.677
36 | TTGTCTGTGAAGTAGAGGGAAT | -1.17
37 | TAGATGGAGAAGGACACACAGC | -1.17
38 | TTCAGGAAGTCAATGACCGGGC | -0.298
39 | TAGTCTTGTCTTGATTCCCAGT | -0.823
40 | TTGAAGGTGTAACTGACACCAT | 0.0208
